Test results: PMC7862700, “An all-to-all approach to the identification of sequence-specific readers for epigenetic DNA modifications on cytosine”

What was measured:
Experiment in all cases: DAPPL (digital affinity profiling via proximity ligation, sequencing); 10 mM Tris-HCl pH 7.5, 50 mM NaCl, 1 mM DTT, 4% glycerol, room temperature, 30 min; GST-TFs on glutathione beads, 16-mer random dsDNA library, 0.1% formaldehyde crosslink after washing; high values mean tight binding
Details in all cases: protein: recombinant; tags: N-terminal GST; dsDNA, one strand shown
[1] = target: T1, FLI1 (Homo sapiens, UniProt Q01543 1-452)
T1 sequence: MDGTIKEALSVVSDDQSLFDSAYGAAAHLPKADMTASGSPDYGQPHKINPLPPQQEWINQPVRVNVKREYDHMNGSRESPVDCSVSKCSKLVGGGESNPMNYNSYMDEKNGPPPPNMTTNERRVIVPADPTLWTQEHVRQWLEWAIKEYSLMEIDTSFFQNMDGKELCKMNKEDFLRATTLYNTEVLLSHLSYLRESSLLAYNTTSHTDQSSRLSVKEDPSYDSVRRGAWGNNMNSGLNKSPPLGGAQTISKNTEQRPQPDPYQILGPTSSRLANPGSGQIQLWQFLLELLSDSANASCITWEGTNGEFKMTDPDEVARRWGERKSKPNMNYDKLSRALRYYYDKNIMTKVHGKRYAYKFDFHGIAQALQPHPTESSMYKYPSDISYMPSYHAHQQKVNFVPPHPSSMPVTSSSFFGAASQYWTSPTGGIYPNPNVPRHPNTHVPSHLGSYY
Outline: (§1)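 GST fusions of human transcription factors were expressed in yeast and captured with glutathione beads. Once given DNA barcodes and pooled alongside a tag-only sample, they were incubated for 30 min at room temperature with 200 nmole of a random double-stranded 16-mer DNA library in Tris/NaCl/DTT/glycerol buffer, then washed, crosslinked (0.1% formaldehyde), proximity-ligated, PCR-amplified and sequenced on an Illumina NextSeq500. The binding signal of each hexamer is its read frequency for a factor divided by its frequency for the tag-only sample.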

[2] = target: T2, ELK1 (Homo sapiens, UniProt P19419 1-428)
T2 sequence: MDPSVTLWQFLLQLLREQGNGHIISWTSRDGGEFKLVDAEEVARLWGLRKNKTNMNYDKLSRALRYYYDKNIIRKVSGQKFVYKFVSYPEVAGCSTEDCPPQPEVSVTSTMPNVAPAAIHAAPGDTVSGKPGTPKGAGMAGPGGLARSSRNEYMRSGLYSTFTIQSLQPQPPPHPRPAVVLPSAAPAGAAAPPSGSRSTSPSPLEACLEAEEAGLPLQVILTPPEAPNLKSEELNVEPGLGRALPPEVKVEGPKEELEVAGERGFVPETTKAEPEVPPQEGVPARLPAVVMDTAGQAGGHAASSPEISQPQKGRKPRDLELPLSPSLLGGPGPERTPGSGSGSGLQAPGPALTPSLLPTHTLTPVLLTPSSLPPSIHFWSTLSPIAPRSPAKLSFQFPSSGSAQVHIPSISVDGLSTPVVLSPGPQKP
Outline: as §1

[3] = target: T3, GABPA (Homo sapiens, UniProt Q06546 1-454)
T3 sequence: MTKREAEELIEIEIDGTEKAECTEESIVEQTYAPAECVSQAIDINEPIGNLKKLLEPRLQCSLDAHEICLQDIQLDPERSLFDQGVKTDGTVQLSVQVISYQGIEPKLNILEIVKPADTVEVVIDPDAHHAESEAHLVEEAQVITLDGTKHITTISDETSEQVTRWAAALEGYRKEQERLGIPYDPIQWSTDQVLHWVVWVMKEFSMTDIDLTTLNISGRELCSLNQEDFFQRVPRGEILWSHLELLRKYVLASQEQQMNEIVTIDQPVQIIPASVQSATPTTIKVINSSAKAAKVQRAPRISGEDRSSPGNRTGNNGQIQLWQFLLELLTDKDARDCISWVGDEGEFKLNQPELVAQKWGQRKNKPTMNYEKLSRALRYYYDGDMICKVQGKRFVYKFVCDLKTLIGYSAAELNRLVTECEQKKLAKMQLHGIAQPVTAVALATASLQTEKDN
Outline: as §1

[4] = target: T4, ERG (Homo sapiens, UniProt P11308 1-479)
T4 sequence: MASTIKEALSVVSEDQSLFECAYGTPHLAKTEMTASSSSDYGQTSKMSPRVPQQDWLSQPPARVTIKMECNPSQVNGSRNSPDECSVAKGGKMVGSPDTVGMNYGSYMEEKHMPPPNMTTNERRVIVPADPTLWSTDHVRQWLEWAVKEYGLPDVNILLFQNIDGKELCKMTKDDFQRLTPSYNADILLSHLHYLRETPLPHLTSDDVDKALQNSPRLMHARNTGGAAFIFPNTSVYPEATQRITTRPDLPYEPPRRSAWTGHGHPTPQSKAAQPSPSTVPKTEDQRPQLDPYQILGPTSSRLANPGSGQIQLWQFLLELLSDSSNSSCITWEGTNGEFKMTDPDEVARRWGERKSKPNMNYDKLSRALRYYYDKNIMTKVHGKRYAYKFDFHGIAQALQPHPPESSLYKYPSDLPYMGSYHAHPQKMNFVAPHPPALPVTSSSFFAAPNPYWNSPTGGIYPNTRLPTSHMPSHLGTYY
Outline: as §1

[5] = target: ELF1 (Homo sapiens, UniProt P32519 1-619)
ELF1, sequence (P32519 whole entry): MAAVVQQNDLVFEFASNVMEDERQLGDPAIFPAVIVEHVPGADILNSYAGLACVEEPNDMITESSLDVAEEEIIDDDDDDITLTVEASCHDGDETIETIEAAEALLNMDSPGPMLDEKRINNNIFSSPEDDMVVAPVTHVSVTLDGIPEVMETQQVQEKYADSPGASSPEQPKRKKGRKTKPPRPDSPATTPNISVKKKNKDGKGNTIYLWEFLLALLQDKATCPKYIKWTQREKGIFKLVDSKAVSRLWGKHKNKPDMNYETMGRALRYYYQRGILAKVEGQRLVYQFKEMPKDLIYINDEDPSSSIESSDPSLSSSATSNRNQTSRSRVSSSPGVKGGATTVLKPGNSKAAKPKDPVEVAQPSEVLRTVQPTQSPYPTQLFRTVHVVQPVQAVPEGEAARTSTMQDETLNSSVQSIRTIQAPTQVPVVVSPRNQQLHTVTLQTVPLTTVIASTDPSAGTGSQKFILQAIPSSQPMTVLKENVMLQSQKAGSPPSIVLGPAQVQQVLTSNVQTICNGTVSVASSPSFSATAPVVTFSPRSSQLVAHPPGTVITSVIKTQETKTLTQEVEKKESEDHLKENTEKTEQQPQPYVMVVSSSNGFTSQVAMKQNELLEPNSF
Outline: as §1

[6] = target: T5, EHF (Homo sapiens, UniProt Q9NZC4 1-300)
T5 sequence: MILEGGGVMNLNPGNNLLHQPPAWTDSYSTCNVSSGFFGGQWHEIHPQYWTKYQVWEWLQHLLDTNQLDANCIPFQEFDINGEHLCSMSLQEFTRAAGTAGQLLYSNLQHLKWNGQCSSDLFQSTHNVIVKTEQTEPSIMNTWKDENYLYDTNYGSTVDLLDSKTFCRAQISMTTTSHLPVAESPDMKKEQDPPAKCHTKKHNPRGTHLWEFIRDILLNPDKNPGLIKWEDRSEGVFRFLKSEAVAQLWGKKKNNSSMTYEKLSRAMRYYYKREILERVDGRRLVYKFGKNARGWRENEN
Outline: as §1

[7] = target: SPI1 (Homo sapiens, UniProt P17947 1-270)
Outline: as §1

[8] = target: SPIB (Homo sapiens, UniProt Q01892 1-262)
SPIB, sequence (Q01892 whole entry): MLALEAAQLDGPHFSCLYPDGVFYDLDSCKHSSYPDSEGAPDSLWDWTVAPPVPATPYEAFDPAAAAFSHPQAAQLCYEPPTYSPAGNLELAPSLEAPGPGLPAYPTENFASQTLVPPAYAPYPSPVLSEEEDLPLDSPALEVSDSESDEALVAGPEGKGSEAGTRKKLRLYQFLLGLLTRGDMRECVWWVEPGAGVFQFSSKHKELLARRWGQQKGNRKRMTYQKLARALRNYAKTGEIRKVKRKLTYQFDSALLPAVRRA
Outline: as §1

[9] = target: T6, ELK3 (Homo sapiens, UniProt P41970 1-407)
T6 sequence: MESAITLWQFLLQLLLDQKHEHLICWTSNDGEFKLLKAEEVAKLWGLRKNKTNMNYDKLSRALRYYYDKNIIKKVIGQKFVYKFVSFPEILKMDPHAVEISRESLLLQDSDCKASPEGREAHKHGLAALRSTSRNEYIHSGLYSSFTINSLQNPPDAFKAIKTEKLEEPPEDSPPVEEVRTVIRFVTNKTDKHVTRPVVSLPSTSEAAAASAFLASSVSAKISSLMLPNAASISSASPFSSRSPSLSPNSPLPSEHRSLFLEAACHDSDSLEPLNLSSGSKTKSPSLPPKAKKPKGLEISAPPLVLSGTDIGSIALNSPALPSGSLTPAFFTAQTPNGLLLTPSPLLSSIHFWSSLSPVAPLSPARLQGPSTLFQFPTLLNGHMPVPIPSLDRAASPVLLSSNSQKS
Outline: as §1

Sequence	binding signal [1]	binding signal [2]	binding signal [3]	binding signal [4]	binding signal [5]	binding signal [6]	binding signal [7]	binding signal [8]	binding signal [9]
CAGCTT	1.2 fold enrichment (6-mer frequency, TF over GST control)	1.27 fold enrichment (6-mer frequency, TF over GST control)	1.22 fold enrichment (6-mer frequency, TF over GST control)	1.2 fold enrichment (6-mer frequency, TF over GST control)	1.26 fold enrichment (6-mer frequency, TF over GST control)	1.22 fold enrichment (6-mer frequency, TF over GST control)	1.19 fold enrichment (6-mer frequency, TF over GST control)	1.2 fold enrichment (6-mer frequency, TF over GST control)	1.3 fold enrichment (6-mer frequency, TF over GST control)
ATGTGC	1.05 fold enrichment (6-mer frequency, TF over GST control)	1.1 fold enrichment (6-mer frequency, TF over GST control)	1.1 fold enrichment (6-mer frequency, TF over GST control)	1.14 fold enrichment (6-mer frequency, TF over GST control)	1.19 fold enrichment (6-mer frequency, TF over GST control)	1.05 fold enrichment (6-mer frequency, TF over GST control)	1.06 fold enrichment (6-mer frequency, TF over GST control)	1.15 fold enrichment (6-mer frequency, TF over GST control)	1.09 fold enrichment (6-mer frequency, TF over GST control)
ATACTA	1.16 fold enrichment (6-mer frequency, TF over GST control)	1.11 fold enrichment (6-mer frequency, TF over GST control)	1.25 fold enrichment (6-mer frequency, TF over GST control)	1.17 fold enrichment (6-mer frequency, TF over GST control)	1.21 fold enrichment (6-mer frequency, TF over GST control)	1.22 fold enrichment (6-mer frequency, TF over GST control)	1.13 fold enrichment (6-mer frequency, TF over GST control)	1.22 fold enrichment (6-mer frequency, TF over GST control)	1.06 fold enrichment (6-mer frequency, TF over GST control)
CCCCCA	1.23 fold enrichment (6-mer frequency, TF over GST control)	1.18 fold enrichment (6-mer frequency, TF over GST control)	1.23 fold enrichment (6-mer frequency, TF over GST control)	1.17 fold enrichment (6-mer frequency, TF over GST control)	1.2 fold enrichment (6-mer frequency, TF over GST control)	1.27 fold enrichment (6-mer frequency, TF over GST control)	1.23 fold enrichment (6-mer frequency, TF over GST control)	1.27 fold enrichment (6-mer frequency, TF over GST control)	1.06 fold enrichment (6-mer frequency, TF over GST control)
CGCCGA	1.19 fold enrichment (6-mer frequency, TF over GST control)	1.2 fold enrichment (6-mer frequency, TF over GST control)	1.26 fold enrichment (6-mer frequency, TF over GST control)	1.1 fold enrichment (6-mer frequency, TF over GST control)	1.19 fold enrichment (6-mer frequency, TF over GST control)	1.22 fold enrichment (6-mer frequency, TF over GST control)	1.16 fold enrichment (6-mer frequency, TF over GST control)	1.18 fold enrichment (6-mer frequency, TF over GST control)	1.22 fold enrichment (6-mer frequency, TF over GST control)
CGTCTC	1.41 fold enrichment (6-mer frequency, TF over GST control)	1.36 fold enrichment (6-mer frequency, TF over GST control)	1.49 fold enrichment (6-mer frequency, TF over GST control)	1.31 fold enrichment (6-mer frequency, TF over GST control)	1.53 fold enrichment (6-mer frequency, TF over GST control)	1.41 fold enrichment (6-mer frequency, TF over GST control)	1.36 fold enrichment (6-mer frequency, TF over GST control)	1.61 fold enrichment (6-mer frequency, TF over GST control)	1.63 fold enrichment (6-mer frequency, TF over GST control)
ATCTTT	1.26 fold enrichment (6-mer frequency, TF over GST control)	1.24 fold enrichment (6-mer frequency, TF over GST control)	1.22 fold enrichment (6-mer frequency, TF over GST control)	1.21 fold enrichment (6-mer frequency, TF over GST control)	1.19 fold enrichment (6-mer frequency, TF over GST control)	1.27 fold enrichment (6-mer frequency, TF over GST control)	1.21 fold enrichment (6-mer frequency, TF over GST control)	1.23 fold enrichment (6-mer frequency, TF over GST control)	1.22 fold enrichment (6-mer frequency, TF over GST control)
